Compound activity: PubChem BioAssay, National Center for Advancing Translational Sciences (NCATS)
ELG1 repair inh – inhibitors of ELG1-dependent DNA repair in HEK293T cells. HEK293T ELG1-luciferase reporter, luminescence, 16 h; DNA damage induced by 5-fluorouridine. Potency, µM (top dose mostly 46.1 µM), usual class: inhibitors. 2.3% of 330,000 active; also: nearly all actives have a fitted effect of over 55% in size
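Step one: seed 2,000 cells per well. Step two: pin-transfer compound or DMSO alongside 5-fluorouridine. Step three: incubate 16 hr, 37 °C, 5% CO2. Step four: add ONE-Glo, wait 30 min, read luminescence.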
Coupling enz – inhibits coupling enzyme system, counter-screen for aldolase hits; 0.67% of 290,000 active; coupling enzyme system counterscreen, AmpLite Red fluorescence; activity change, negative = inhibition, % at 58.2 µM, hits read low; in the data active = activity change below about -30%
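Final compound at 57.5 uM, incubated 10 min at RT with coupling enzyme reagent (glyceraldehyde-3-phosphate), then 20 min with substrate and AmpLite Red detection. Fluorescence read at 525/598 nm; tests interference with the coupling assay, not aldolase inhibition.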
Giardia killer – kills Giardia lamblia; AID 540267; activity change, % at 7.66 µM, hits read low; Giardia lamblia trophozoite viability; 0.15% of 340,000 active; in the data active = activity change below about -80%; inconclusive = between about -30% and that limit;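 also: parasites exposed to compound for two days anaerobically before the ATP read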
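Killing of trophozoites was scored by loss of ATP luminescence after a 48 hrs anaerobic exposure to compounds at 37 deg C, using 100 cells per well.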
Sfp PPTase inh – Sfp phosphopantetheinyl transferase inhibition. AID 1490. Potency, µM, most hits filed as inhibitors. Biochemical Sfp PPTase activity, qHTS. 3.5% of 310,000 active;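 also: the enzyme is Sfp with the accession as filed and its product quenches rhodamine fluorescence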
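Fluorescence-quenching assay: 15 nM Sfp-PPTase preincubated 15 min at room temperature with compound, then 5 uM rhodamine-CoA and 12.5 uM BHQ-2-labelled YbbR peptide added. Fluorescence (ex 525/em 598 nm) read at start and after 30 min; difference gives rate.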
Of the large screens only hits and unclear results are named; the others gave an inactive call. Shown are actives, neighbours in structure and some others; about 5.5% of the full set was active somewhere. Unless noted, calls follow the shape of the dose curve; as a rule, active = well fitted curve in the direction sought with a large enough effect; inconclusive = small, poorly fitted or top-dose-only effect, or another doubt; inactive = no such curve, though single readings can be large; an effect the other way counts as inactive or inconclusive.

Cc1nnc(SC2CC(=O)N(c3ccccc3)C2=O)s1 (stereo not given)	Sfp PPTase inh 35.5µM
Cc1ccc(S(=O)(=O)Nc2cccc3ncccc23)s1	ELG1 repair inh inconclusive, Coupling enz -40
COc1ccc(Cn2c(SCc3ccccc3C)nc3cc(OC)c(OC)cc3c2=N)cc1	ELG1 repair inh inconclusive, Sfp PPTase inh 1.26µM (no result: Giardia killer)
Cc1ccc(NC(=O)CSc2nnc(-c3ccco3)c(-c3ccco3)n2)cc1	Sfp PPTase inh 8.9µM
O=C(/C=C/c1ccc([N+](=O)[O-])cc1)c1cccnc1	ELG1 repair inh inconclusive, Sfp PPTase inh 18µM
O=C(O)CCCN1C(=O)/C(=C/c2ccncc2)SC1=S	ELG1 repair inh inconclusive
O=C(CN(Cc1ccccc1Cl)C(=O)CNS(=O)(=O)c1ccc(F)cc1)NCC1CCCO1 (stereo not given)	none
O=C1CSC(c2cn(-c3ccccc3)nc2-c2ccccc2)N1Cc1ccco1 (stereo not given)	ELG1 repair inh 18µM
Cc1ccc(C(=O)NCC(=O)N2CCN(c3cccc(Cl)c3)CC2)s1	none (no result: Coupling enz, Sfp PPTase inh)
COc1cc(CNCc2ccccn2)ccc1OCc1ccc(Cl)cc1Cl	Sfp PPTase inh inconclusive
CC[C@H](C)[C@H](NC(=O)[C@H](Cc1ccc(O)cc1)NC(=O)[C@@H](NC(=O)[C@@H](N)CCCN=C(N)N)C(C)C)C(=O)N[C@@H](Cc1cnc[nH]1)C(=O)N1CCC[C@H]1C(=O)N[C@@H](Cc1ccccc1)C(=O)O	none (no result: ELG1 repair inh, Giardia killer)
Oc1ccccc1N1CCN(c2ncnc3scc(-c4ccc(F)cc4)c23)CC1	ELG1 repair inh 9.2µM
Brc1ccc(-c2nnc(-c3ccccc3Br)o2)cc1	ELG1 repair inh inconclusive, Sfp PPTase inh 50.1µM
O=C(Nc1cccc(S(=O)(=O)NC2=NCCC2)c1)c1cc(-c2ccccn2)nc2ccccc12	none
Cn1c(-c2c(N)n(-c3ccccc3)c3nc4ccccc4nc23)nc2ccccc21	ELG1 repair inh inconclusive
O=S1(=O)c2ccccc2N=NN1Cc1cc(Cl)cc(Cl)c1	Sfp PPTase inh inconclusive (no result: ELG1 repair inh, Giardia killer)
CCOC(=O)Nc1ccc2c(CNC(C)c3ccccc3OC)cc(=O)oc2c1 (stereo not given)	Giardia killer inconclusive
CCc1ccc(C2C(=O)c3ccccc3C2=O)cc1	none (no result: ELG1 repair inh, Coupling enz, Sfp PPTase inh)
COc1ccccc1-n1c(-c2ccccc2)c[nH]c1=S	Sfp PPTase inh 10µM
COc1ccc(C(=O)c2ccccc2)cc1	ELG1 repair inh inconclusive
O=C(NCCCCCNC(=O)c1ccccn1)c1ccccn1	none
Cc1cc(C)n(CC(C)(O)c2ccccc2)n1 (stereo not given)	none (no result: Coupling enz, Sfp PPTase inh)
Cc1nnc(N/N=C/C(C)c2ccccc2)[nH]c1=O (stereo not given)	Sfp PPTase inh 79.4µM
Cc1ccc(CN(C)C(=O)c2cc(Br)c(Br)s2)o1	Sfp PPTase inh 79µM
COc1ccc2nc(SCC(=O)Nc3cc(OC)c(OC)cc3C(=O)O)c(C)cc2c1	Sfp PPTase inh 79µM
CNC(=O)c1cccc(NC(=O)c2cc(-c3ccccc3)nc3c2cnn3C(C)C)c1	ELG1 repair inh 7.9µM (no result: Coupling enz, Sfp PPTase inh)
Oc1ccc(/C=N/N2CCOCC2)c(O)c1O	Coupling enz -48, Sfp PPTase inh 10µM
COC(=O)C1=C(C(=O)OC)[C@@H]2N(C)c3ccc(OC)cc3[C@@]23C[C@@H](C(=O)OC)N(S(=O)(=O)c2ccc4c(c2)OCCN4C)C3=N1	none (no result: ELG1 repair inh, Giardia killer)
CCCCN(CC)c1nc(N)c2c(N)nc(OCC)cc2c1C#N	ELG1 repair inh inconclusive, Coupling enz -48
CC(=O)Nc1ccc(NC(=O)COC(=O)c2ccc(S(=O)(=O)N(C)c3ccccc3)cc2)cc1	none (no result: ELG1 repair inh, Coupling enz, Sfp PPTase inh)
Cc1ccc(C(=O)Cn2c(=N)n(CCN3CCOCC3)c3ccccc32)cc1	none (no result: Coupling enz, Sfp PPTase inh)
Cc1c(Cl)cccc1N1C(=O)C(N2C(=O)c3cccc([N+](=O)[O-])c3C2=O)C1c1cccs1 (stereo not given)	Coupling enz -42
COc1cc(NC(=S)NCCCO)c(OC)cc1Cl	Sfp PPTase inh inconclusive
Cc1ccccc1C(=O)N=c1c(C#N)cc2c(=O)n3cccc(C)c3nc2n1Cc1ccco1	Sfp PPTase inh 50µM (no result: Giardia killer)
O=C1c2ccccc2C(=O)N1c1nc(-c2cccs2)cs1	ELG1 repair inh inconclusive, Sfp PPTase inh 25.1µM
Cc1ccc(C2CC(=O)N3CN(c4ccc(Br)cc4)CSC3=C2C#N)o1 (stereo not given)	Coupling enz -38, Sfp PPTase inh 1.3µM
C#CCOc1c(Cl)cc(/C=C2/C(=O)ON=C2C)cc1OCC	Sfp PPTase inh 79µM
O=C(Nc1nc2c(F)cc(F)cc2s1)c1ccco1	ELG1 repair inh inconclusive, Giardia killer inconclusive
O=C(Cc1ccc(NC(=O)C2CCN(C(=O)C3CC3)CC2)cc1)Nc1cccc(C(=O)N2CCCCC2)c1	none (no result: ELG1 repair inh, Coupling enz, Sfp PPTase inh)
COc1ccc([N+](=O)[O-])cc1N(CC(O)CN(C)C)S(=O)(=O)c1ccccc1 (stereo not given)	none
COc1cc([C@@H]2c3cc4c(cc3[C@H](O)[C@H]3COC(=O)[C@@H]23)OCO4)cc(OC)c1OC	none (no result: ELG1 repair inh, Coupling enz, Sfp PPTase inh)
O=C(Cn1cnc2c(cnn2-c2ccc(F)cc2)c1=O)N1CCN(c2ccccc2F)CC1	ELG1 repair inh 18µM
COc1cccc(NC(=O)c2ccc(-c3ccccc3[N+](=O)[O-])o2)c1	ELG1 repair inh inconclusive, Sfp PPTase inh 45µM
CCc1c2c(nc3cccc(SC)c13)COC2	none (no result: ELG1 repair inh, Giardia killer)
CN(Cc1ccccc1)C1=CC(=[N+]2CCCC2)CC(C)(C)C1	ELG1 repair inh 0.26µM
c1c2c(cc3sc(N4CCOCC4)nc13)OCCO2	ELG1 repair inh inconclusive, Giardia killer inconclusive
Cc1ccc(NCC(=O)c2ccc([N+](=O)[O-])cc2)cc1	ELG1 repair inh inconclusive, Sfp PPTase inh 20µM
COC(=O)C1CCN(S(=O)(=O)CCNC(=O)c2ccc(F)cc2)CC1	none (no result: Coupling enz, Sfp PPTase inh)
Cc1ccc(NC(=O)CN2C(=O)S/C(=C\c3cc(Cl)c(OCC(=O)O)c(Cl)c3)C2=O)cc1	Sfp PPTase inh 50µM
O=C(NCCCNC(=O)c1cc(Cl)ccc1Cl)c1ccccn1	none
Cn1c(=O)c(=O)n(C)c2cc(N3CCOCC3)c(NS(=O)(=O)c3ccc([N+](=O)[O-])cc3)cc21	Sfp PPTase inh 50µM
CCn1nnc2c(N3CCCC3)ncnc21	none (no result: ELG1 repair inh, Coupling enz, Sfp PPTase inh)
CN(C)C(=O)Cn1cnc2c(cnn2-c2ccc(F)cc2)c1=O	none
Cc1ccc(NC(=O)CN2C(=O)N/C(=C/c3cc(C)n(-c4ccc(C(=O)O)cc4)c3C)C2=O)cc1	none
O=C(O)Cc1cccc(OCCCN(Cc2cccc(C(F)(F)F)c2Cl)CC(c2ccccc2)c2ccccc2)c1	Sfp PPTase inh 45µM (no result: ELG1 repair inh, Giardia killer)
CC(C)N(CC#CCC(O)(c1ccccc1)c1ccccc1)CCO	Sfp PPTase inh 44.7µM
CC(=O)N=c1c(C#N)cc2c(=O)n3cccc(C)c3nc2n1CCCOC(C)C	ELG1 repair inh 7.3µM
CC1=CC(=O)C(C(C)C)=C/C1=C(\c1cc(C(C)C)c(OP(=O)(O)O)cc1C)c1ccccc1C(=O)O	ELG1 repair inh 18µM
